# “And” between values parts separate entries of the source, which are not always exact repeats. Equal values may be shown once. Records with an inconclusive call do not appear. Entries that show only a call come without a potency. The source holds several records for some structures; these can differ, active in one and inactive in another. The source made the active and inactive calls. Unless noted, calls follow the shape of the dose curve; as a rule, active = well fitted curve in the direction sought with a large enough effect; inconclusive = small, poorly fitted or top-dose-only effect, or another doubt; inactive = no such curve, though single readings can be large; an effect the other way counts as inactive or inconclusive.
# How the values were obtained:
# [1] = qHTS to identify inhibitors of the type 1 interferon - major histocompatibility complex class I in skeletal muscle: primary screen against the NCATS Mechanism Interrogation Plate v5.0 (MIPE) Libary (AID 1347411); also: nearly all actives have a fitted effect of over 65% in size
# Method in brief: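 IFN-beta-driven (4 ng/ml) HLA-B-HiBit expression in CRISPR-tagged C25cl48 myoblasts; compounds 11-pt, 1:3, max 46 uM, 24 hr exposure; lytic NanoLuc complementation luminescence.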
# [2] = molecular target: Calcium and integrin-binding protein 1 (Homo sapiens) (UniProt Q99828); test: Primary qHTS for Identification of Calcium Integrin Binding Protein 1 (CIB1) Competitor (AID 1508620); also: potency is read from the fitted curve at half-maximal effect;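 as to activity change, negative = inhibition: GST tagged CIB1 binding a fluorescein labelled alphaIIb integrin peptide tracer; top concentration of the series differs between compounds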
# Method in brief: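 Fluorescence polarization competition: GST-tagged CIB1 (1 uM final) preincubated with compound 15 min at room temperature, then FITC-labelled alphaIIb peptide (100 nM final) added. After 15 min at room temperature, polarization read at Ex 480/Em 540.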
# [3] = Primary qHTS for inhibitors of nuclear receptor binding SET domain protein 2 (NSD2) in an isogenic RCH-ACV NSD2 p.E1099K mutant (9B) (AID 1645876); also: nearly all actives have a fitted effect of over 70% in size
# [4] = Primary qHTS for inhibitors of nuclear receptor binding SET domain protein 2 (NSD2) in an RCH-ACV wild type WT cells (2C) (AID 1645877); also: nearly all actives have a fitted effect of over 70% in size; also: potency is read from the fitted curve at half-maximal effect
# [5] = molecular target: Catechol O-methyltransferase (Homo sapiens) (UniProt P21964); test: Confirmatory Screen for Target Class Profiling of Small Molecule Inhibitors of Methyltransferases (AID 1745852; calls by dose curve; also: potency is read from the fitted curve at half-maximal effect); conditions: MTase-Glo luminescence, SAH detection, recombinant enzyme; measured here: COMT max response; stronger effect = lower value
# [6] = molecular target: Guanidinoacetate N-methyltransferase (Homo sapiens) (UniProt Q14353); test: as above; conditions: MTase-Glo luminescence, SAH detection, recombinant enzyme; activity change, negative = inhibition: at 57.3 µM (top of the series) unless noted
# [7] = molecular target: Nicotinamide N-methyltransferase (Homo sapiens) (UniProt P40261); test: as above; conditions: MTase-Glo luminescence, SAH detection, recombinant enzyme; measured here: NNMT max response; stronger effect = lower value
# [8] = molecular target: Phenylethanolamine N-methyltransferase (Homo sapiens) (UniProt P11086); test: as above; conditions: MTase-Glo luminescence, SAH detection, recombinant enzyme; measured here: PNMT max response; stronger effect = lower value
# [9] = molecular target: Cytochrome P450 2D6 (Homo sapiens) (UniProt P10635); test: Cytochrome P450 family 2 subfamily D member 6 (CYP2D6) small molecule antagonists: luciferase biochemical (cell-free) qHTS assay (AID 1645840; active = well fitted curve in the direction sought with a large enough effect in the repeat runs; an effect the other way counts as inactive or inconclusive; also: nearly all actives have a fitted effect of over 55% in size; also: potency is read from the fitted curve at half-maximal effect)
# Method in brief: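 P450-Glo CYP2D6 system: proluciferin substrate converted by enzyme to luciferin, read by luminescence proportional to activity. Enzyme-substrate mix with compound 10 min at room temperature, then NADPH regeneration 1 h before detection reagent.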
# [10] = molecular target: Cytochrome P450 2C9 (Homo sapiens) (UniProt P11712); test: Cytochrome P450 family 2 subfamily C member 9 (CYP2C9) small molecule antagonists: luciferase biochemical (cell-free) qHTS assay (AID 1645842; active = well fitted curve in the direction sought with a large enough effect in the repeat runs; an effect the other way counts as inactive or inconclusive; also: nearly all actives have a fitted effect of over 55% in size; also: potency is read from the fitted curve at half-maximal effect)
# Method in brief: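 P450-Glo CYP2C9 system: proluciferin substrate with enzyme in mix containing 0.4% BSA, 10 min at room temperature, then NADPH regeneration solution added and incubated 1 h at 37C. Detection reagent stopped reaction; luminescence read after 20 min as RLU.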
# [11] = molecular target: N-terminal Xaa-Pro-Lys N-methyltransferase 1 (Homo sapiens) (UniProt Q9BV86); test: Confirmatory qHTS for Inhibitors of N-terminal methyltransferase 1 (NTMT1): MTaseGlo Assay (AID 1645874); also: potency is read from the fitted curve at half-maximal effect; nearly all actives have a fitted effect of over 65% in size
# Method in brief: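 Enzyme mix (125 nM NTMT1, 100 uM SAM) + compound, 15 min RT; + 1 uM SPKRIA, 30 min RT, dark; MTase-Glo reagent 30 min, detection solution 30 min; luminescence. % inhibition vs no-enzyme/DMSO controls, 4-parameter Hill fit.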
# [12] = molecular target: Calcium and integrin-binding protein 1 (Homo sapiens) (UniProt Q99828); test: Confirmatory qHTS for Identification of Calcium Integrin Binding Protein 1 (CIB1) Competitor (AID 1508617); conditions: CIB1 binding competition assay, biochemical qHTS; also: potency is read from the fitted curve at half-maximal effect; nearly all actives have a fitted effect of over 65% in size
# Method in brief: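 Confirmatory qHTS measures displacement of a FITC-alphaIIb peptide (100 nM) from CIB1-GST (1 uM) by fluorescence polarization. Calcium-containing HEPES buffer, pH 7.4; two 15 min room-temperature incubations.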
# Chain of Catechol O-methyltransferase (Homo sapiens) (P21964 whole entry, looked up): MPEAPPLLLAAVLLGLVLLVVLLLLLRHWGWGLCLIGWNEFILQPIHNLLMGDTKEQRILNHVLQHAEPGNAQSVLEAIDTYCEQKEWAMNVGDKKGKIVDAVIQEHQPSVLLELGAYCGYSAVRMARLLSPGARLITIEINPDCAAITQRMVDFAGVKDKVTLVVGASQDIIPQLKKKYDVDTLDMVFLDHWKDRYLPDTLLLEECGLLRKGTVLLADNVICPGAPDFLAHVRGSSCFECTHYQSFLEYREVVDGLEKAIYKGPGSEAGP
# Chain of Cytochrome P450 2C9 (Homo sapiens) (P11712 whole entry, looked up): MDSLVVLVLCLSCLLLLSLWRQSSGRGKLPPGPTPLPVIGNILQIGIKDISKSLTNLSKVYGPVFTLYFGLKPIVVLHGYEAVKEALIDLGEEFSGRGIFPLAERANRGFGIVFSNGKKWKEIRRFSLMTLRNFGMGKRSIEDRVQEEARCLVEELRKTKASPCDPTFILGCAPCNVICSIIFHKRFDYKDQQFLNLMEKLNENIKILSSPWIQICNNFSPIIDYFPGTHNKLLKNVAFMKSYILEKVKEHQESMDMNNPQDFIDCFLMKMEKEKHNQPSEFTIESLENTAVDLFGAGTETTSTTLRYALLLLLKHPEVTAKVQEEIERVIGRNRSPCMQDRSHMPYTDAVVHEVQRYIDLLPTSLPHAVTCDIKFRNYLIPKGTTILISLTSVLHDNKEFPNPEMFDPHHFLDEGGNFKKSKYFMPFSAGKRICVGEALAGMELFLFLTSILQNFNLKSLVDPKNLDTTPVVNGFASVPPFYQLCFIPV
# Chain of Phenylethanolamine N-methyltransferase (Homo sapiens) (P11086 whole entry, looked up): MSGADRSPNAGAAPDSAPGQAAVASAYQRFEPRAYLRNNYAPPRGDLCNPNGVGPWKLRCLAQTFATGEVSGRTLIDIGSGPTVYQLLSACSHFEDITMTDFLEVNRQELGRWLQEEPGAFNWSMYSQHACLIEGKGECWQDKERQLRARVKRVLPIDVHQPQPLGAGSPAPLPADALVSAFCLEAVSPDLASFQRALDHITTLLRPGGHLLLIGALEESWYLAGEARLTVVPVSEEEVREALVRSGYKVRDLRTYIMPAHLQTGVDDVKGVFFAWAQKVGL
# Chain of Nicotinamide N-methyltransferase (Homo sapiens) (P40261 whole entry, looked up): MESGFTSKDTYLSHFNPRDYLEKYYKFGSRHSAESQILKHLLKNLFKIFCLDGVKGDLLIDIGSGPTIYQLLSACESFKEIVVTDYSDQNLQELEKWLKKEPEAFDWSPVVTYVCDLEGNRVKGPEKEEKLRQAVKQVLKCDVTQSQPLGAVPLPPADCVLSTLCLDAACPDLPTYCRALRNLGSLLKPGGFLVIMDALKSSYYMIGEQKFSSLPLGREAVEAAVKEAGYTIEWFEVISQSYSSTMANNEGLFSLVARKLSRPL
# Chain of Cytochrome P450 2D6 (Homo sapiens) (P10635 whole entry, looked up): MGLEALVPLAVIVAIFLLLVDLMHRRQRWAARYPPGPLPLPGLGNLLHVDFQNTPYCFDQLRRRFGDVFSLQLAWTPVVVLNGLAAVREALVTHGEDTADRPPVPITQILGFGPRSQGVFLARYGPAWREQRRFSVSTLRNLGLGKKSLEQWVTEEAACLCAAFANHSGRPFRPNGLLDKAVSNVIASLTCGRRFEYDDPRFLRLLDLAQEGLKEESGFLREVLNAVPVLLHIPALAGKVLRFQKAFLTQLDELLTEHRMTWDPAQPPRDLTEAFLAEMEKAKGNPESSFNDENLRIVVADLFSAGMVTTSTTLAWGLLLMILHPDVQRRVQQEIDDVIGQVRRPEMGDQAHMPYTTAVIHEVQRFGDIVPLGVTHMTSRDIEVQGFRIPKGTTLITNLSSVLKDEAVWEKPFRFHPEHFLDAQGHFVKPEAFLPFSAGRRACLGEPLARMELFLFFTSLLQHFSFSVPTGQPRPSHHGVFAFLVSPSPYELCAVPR
# Chain of Calcium and integrin-binding protein 1 (Homo sapiens) (Q99828 whole entry, looked up): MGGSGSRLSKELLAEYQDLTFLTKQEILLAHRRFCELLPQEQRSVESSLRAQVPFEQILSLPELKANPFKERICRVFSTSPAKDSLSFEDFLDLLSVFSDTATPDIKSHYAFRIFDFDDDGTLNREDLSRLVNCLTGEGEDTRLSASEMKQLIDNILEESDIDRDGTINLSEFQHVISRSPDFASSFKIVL
# Chain of N-terminal Xaa-Pro-Lys N-methyltransferase 1 (Homo sapiens) (Q9BV86 whole entry, looked up): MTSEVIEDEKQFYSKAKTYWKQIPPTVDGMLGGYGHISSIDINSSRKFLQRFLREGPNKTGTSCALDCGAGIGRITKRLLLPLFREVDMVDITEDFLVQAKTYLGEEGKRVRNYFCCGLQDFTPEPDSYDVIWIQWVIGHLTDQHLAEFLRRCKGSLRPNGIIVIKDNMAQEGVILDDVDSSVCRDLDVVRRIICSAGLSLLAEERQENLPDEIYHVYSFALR
smiles,measurement,setting,value
CC(C)N(CCCNC(=O)Nc1ccc(C(C)(C)C)cc1)C[C@H]1O[C@@H](n2ccc3c(N)ncnc32)[C@H](O)[C@@H]1O,outcome,[1],inactive
same,Potency,[2],inactive
same,Potency,[3],inactive
same,Potency,[4],inactive and 18.6 µM (active)
same,activity,[5],-14.9%
same,"activity change, negative = inhibition",[6],-7.92%
same,activity,[7],-18.1%
same,activity,[8],-18.6%
COc1ccc2[nH]c(S(=O)Cc3ncc(C)c(OC)c3C)nc2c1 (centres undefined),outcome,[1],inactive
same,Potency,[2],inactive
same,Potency,[3],inactive
N#Cc1ccc(C2CCCc3cncn32)cc1 (centres undefined),outcome,[1],inactive
same,Potency,[2],inactive
same,Potency,[9],17.5 µM (active)
same,Potency,[3],inactive
same,Potency,[4],inactive
Cc1c(F)cc(C(=O)NC2CC2)cc1-c1ccc(C(=O)NCC(C)(C)C)cn1,outcome,[1],inactive
same,Potency,[2],inactive
same,Potency,[9],inactive
N#Cc1cccc(-c2c[nH]c3ncnc(N4CCOCC4)c23)c1,outcome,[1],inactive
same,Potency,[2],inactive
same,Potency,[10],2.39 µM (active)
same,Potency,[11],39.8 µM (active)
same,activity,[5],-74.9%
same,Potency,[6],24.1 µM (active)
same,activity,[7],-64.5%
same,activity,[8],-72.3%
CC(C)[C@](O)(c1ccc2cc(OC(F)F)c(OC(F)F)cc2c1)c1cn[nH]n1,outcome,[1],inactive
same,Potency,[2],inactive
COc1c(C)c(OCC=C(C)C)cc2c1CNC2=O,Potency,[2],inactive
CC1OC(O[C@@H]2[C@H](O)[C@@H](OC3OC(CO)C(O)C(O)C3O)[C@H](OC(=O)[C@]34CCC(C)(C)C[C@H]3C3=CCC5[C@@]6(C)CC[C@H](O[C@@H]7O[C@H](C(=O)O)[C@@H](O)[C@H](O[C@@H]8OC[C@@H](O)[C@H](O)[C@H]8O)[C@H]7O[C@@H]7O[C@H](CO)[C@H](O)[C@H](O)[C@H]7O)[C@@](C)(C=O)C6CC[C@@]5(C)[C@]3(C)C[C@H]4O)O[C@@H]2C)C(O)C(O)C1OC1OCC(O)C(O)C1O (some centres undefined),"activity change, negative = inhibition",[2],-2.12% [at 12.4 µM] (inactive)
O=C(COCC(=O)N1CCN(C(c2ccccc2)c2ccccc2)CC1)Nc1ccc(Cl)cc1C(=O)O,outcome,[1],inactive
same,Potency,[2],inactive
same,Potency,[9],inactive
same,Potency,[3],inactive
same,Potency,[4],inactive
same,activity,[5],-5.29%
same,"activity change, negative = inhibition",[6],-4.07%
same,activity,[7],-44.4%
same,activity,[8],-8.81%
CNc1nc(C)nc(N[C@H]2CCC[C@@H](C(=O)NCc3ccc(C#N)cc3C(F)(F)F)C2)n1,outcome,[1],inactive
same,Potency,[2],inactive
same,Potency,[10],inactive
same,Potency,[3],inactive
same,Potency,[4],inactive
Nc1ncnc2c1C(=O)N(c1ccc(C3CCC(CC(=O)O)CC3)cc1)CCO2 (centres undefined),outcome,[1],inactive
same,Potency,[2],inactive
same,Potency,[9],inactive
same,Potency,[10],inactive
same,Potency,[3],inactive
same,Potency,[4],inactive
Cc1ccccc1-n1nc(-c2c(-c3ccc(F)cc3)nn3c2NC[C@@H](CO)C3)ccc1=O,outcome,[1],inactive
same,Potency,[2],inactive
same,Potency,[9],inactive
same,Potency,[10],6.74 µM (active)
N#CN1CCC[C@@H](n2nc(-c3ccc(Oc4ccc(F)cc4F)cc3)c(C(N)=O)c2N)C1,outcome,[1],inactive
same,Potency,[4],16.6 µM (active)
COC(=O)[C@@H](NC(=O)[C@H](CC(C)C)NC(=O)N(Cc1ccccc1)C[C@@H](O)[C@H](Cc1ccccc1)NC(=O)OC(C)(C)C)C(C)C,Potency,[2],inactive
CCCCOc1nc(N)c2c(n1)N(Cc1cccc(CN3CCCC3)c1)CC(=O)N2,outcome,[1],inactive
same,Potency,[2],inactive
same,Potency,[9],3.38 µM (active)
same,Potency,[10],inactive
same,Potency,[3],inactive
same,Potency,[4],inactive
CC(=O)NC(Cc1c[nH]c2ccccc(=O)c12)C(=O)O (centres undefined),Potency,[12],44.7 µM (active)
same,Potency,[3],inactive
same,Potency,[4],inactive
same,activity,[5],-73.7%
same,"activity change, negative = inhibition",[6],0%
same,activity,[7],3.04%
same,activity,[8],-0.114%
Cc1c(Cc2ccc3ccccc3n2)c2cc(F)ccc2n1CC(=O)O,Potency,[12],50.1 µM (active)
same,Potency,[2],44.7 µM (active)
same,Potency,[9],inactive
same,Potency,[3],inactive
same,Potency,[4],inactive
CC1=C2C[C@H]3OC(=O)[C@H](O)[C@@]4(O)[C@@H](C)[C@@H](O)[C@H](O)C([C@@]2(C)[C@H](O)[C@@H](O)C1)[C@@]34C (some centres undefined),Potency,[2],inactive
COc1cccc2c1c(O)c(C(=O)N(C)c1ccc(C(F)(F)F)cc1)c(=O)n2C,outcome,[1],inactive
same,Potency,[2],inactive
same,Potency,[9],inactive
same,Potency,[3],inactive
same,Potency,[4],inactive
C=C[C@]1(C)C[C@@H](OC(=O)CSC2C[C@H]3CC[C@@H](C2)N3C)[C@]2(C)[C@H](C)CC[C@]3(CCC(=O)[C@H]32)[C@@H](C)[C@@H]1O (some centres undefined),Potency,[2],inactive
Cn1cc(-c2c[nH]c3ncnc(N4CCOCC4)c23)cn1,outcome,[1],inactive
same,Potency,[2],inactive
same,Potency,[3],inactive
same,Potency,[4],23.1 µM (active)
C=C(C)[C@H]1CC[C@]2(C(=O)O)CC[C@]3(C)C(CCC4[C@@]5(C)CCC(=O)C(C)(C)C5CC[C@]43C)C12 (some centres undefined),Potency,[2],inactive
C/C=C(\C)C(=O)OC1CC2C(CC=C3CC(OC4CC(OC)C(OC5CC(OC)C(OC6CC(OC)C(OC7CC(OC)C(OC8CC(OC)C(OC9OC(CO)C(O)C(O)C9O)C(C)O8)C(C)O7)C(C)O6)C(C)O5)C(C)O4)CCC32C)C2(O)CCC(C(C)=O)C12C (centres undefined),"activity change, negative = inhibition",[2],0.354% [at 12.4 µM] (inactive)
